Laboratory results as given in PubChem BioAssay (NCI).
Compounds without any hit were thinned out: in the full panel of roughly 83,000, 20% have a hit.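 Assay: single dose, 48 h. Readout: percent growth (0 = no net growth; negative = cell death). Active: <10.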 Calls of active or inactive are those of the source.

How the values were obtained:
Experiment in all cases: NCI-60 one-dose screen, 48 h (100 = growth as untreated, 0 = no growth, -100 = all killed)
Settings in all cases: 10 µM unless noted
[1] = tested on: DU-145 prostate
[2] = tested on: K-562 leukemia
[3] = tested on: MALME-3M melanoma
[4] = tested on: MDA-MB-231 breast
[5] = tested on: RXF 393 renal
[6] = tested on: SF-268 CNS
[7] = tested on: SF-295 CNS
[8] = tested on: SF-539 CNS
[9] = tested on: UACC-257 melanoma
[10] = tested on: M14 melanoma

Measured: growth

COc1cc(OC)c2c3nc4cc(C)c(C)cc4nc3n(CCN(C)C)c2c1
inactive: [1] 60.4% | [4] 38% | [6] 86.2% | [7] 53.7% | [9] 101% | [10] 47.9%
active: [2] 1.64% | [3] -36.1% | [5] -18.4% | [8] -83.5%

Cc1cc2c(cc1Cl)C(=O)/C(=C/c1ccc(F)cc1)O2
inactive: [1] 118% | [2] 77.6% | [3] 100% | [4] 90.1% | [5] 95.7% | [6] 117% | [7] 98.9% | [8] 85.9% | [9] 106% | [10] 96.8%

Cc1sc2c(c1C)C(c1ccc(Cl)cc1)=N[C@@H](CC(=O)NCCCCCNC(=O)COc1ccc(C3CCC(=O)NC3=O)cc1)c1nnc(C)n1-2 (stereo not given in full)
inactive: [1] 88.5% | [2] 28.4% | [3] 13% | [5] 45.3% | [6] 65.4% | [8] 23.1% | [9] 49.3% | [10] 17.6%
active: [4] 5.01% | [7] 9.91%

CN(C)CCCNC(=O)c1cc(NC(=O)c2cc(NC(=O)c3ccc(C#Cc4ccccc4)cc3)cn2C)cn1C
active: [2] -54.9% | [3] -95.8% | [4] -68.8% | [5] -37.7% | [7] -91.8% | [8] -84.1% | [10] -79.8%
inactive: [1] 18.2% | [6] 18.1% | [9] 43.8%

NS(=O)(=O)c1ccc(N=Nc2c(O)n(CC(=O)Nc3ccccc3)c3ccccc23)cc1
inactive: [1] 21.2% | [2] 14.7% | [3] 20.7% | [5] 48.9% | [6] 75.3% | [7] 13.3% | [9] 61.5% | [10] 11.2%
active: [4] -9.74% | [8] -27.2%

Cn1cc(-c2nc(N)nnc2-c2c[nH]c3ccc(Br)cc23)c2cc(Br)cnc21
active: [2] 0.943% | [3] 4.82% | [5] -8.55% | [8] -9.44% | [10] 0.895%
inactive: [1] 14.2% | [4] 11.4% | [6] 10.9% | [7] 11.4% | [9] 47.3%

CN(C)CCCNC(=O)c1cc(NC(=O)c2cc(NC(=O)c3ccc(/C=C/c4ccccc4)cc3)cn2C)cn1C
inactive: [1] 57.1% | [3] 35% | [4] 65.6% | [5] 25% | [6] 48.9% | [7] 35.2% | [8] 32.7% | [9] 54.2% | [10] 48.1%
active: [2] -41%

Cc1cc2nc3c([nH]c2cc1C)c1ccc(=O)cc1n3CCN(C)C
active: [2] 9.48%
inactive: [1] 28.8% | [3] 27.2% | [4] 38.7% | [5] 57.8% | [6] 61% | [7] 27% | [8] 26.4% | [9] 64% | [10] 43.8%

c1ccc(-c2csc(Nc3cccc(Nc4nc(-c5ccccc5)cs4)c3)n2)cc1
inactive: [1] 58.9% | [2] 26.6% | [3] 52.8% | [4] 48% | [5] 63.8% | [6] 40.6% | [7] 37.6% | [8] 57.7% | [9] 46.1% | [10] 47.8%

COc1c(F)ccc(C(=O)Nc2ccc3nc(NC(=O)C4CCCN(S(=O)(=O)C5CC5)C4)sc3c2)c1F (stereo not given)
inactive: [1] 66.8% | [2] 20.5% | [3] 43.5% | [4] 46.7% | [6] 76.2% | [7] 18.1% | [8] 37.6% | [9] 20.9% | [10] 50.3%
active: [5] -4.35%

COc1cc(C2CC(c3cc(OC)c(OC)c(OC)c3)=NN2c2ccccc2)ccc1OCc1ccc(C)cc1 (stereo not given)
inactive: [1] 100% | [2] 92.8% | [3] 95.3% | [4] 102% | [5] 101% | [6] 87.6% | [7] 108% | [8] 95.7% | [9] 101% | [10] 97.8%

COc1ccc(C2=NN(C(C)=O)C(c3ccc(OCc4ccc(Cl)cc4)c(OC)c3)C2)cc1OC (stereo not given)
inactive: [1] 51.3% | [2] 31% | [3] 48.1% | [4] 69.6% | [5] 52.9% | [6] 47.1% | [7] 37.8% | [8] 63.8% | [9] 40.2% | [10] 54.2%

COc1cc2c(c(OC)c1OC)C(=O)CC(c1cccc(NC(=O)c3cc(NC(=O)[C@H](CO)NC(=O)OC(C)(C)C)ccc3Cl)c1)O2 (stereo not given in full)
active: [4] 6.43%
inactive: [1] 27.5% | [2] 12.7% | [3] 43.2% | [5] 46.8% | [6] 45.4% | [7] 37% | [8] 37% | [9] 26.9% | [10] 22.5%

CCCCCCCCc1ccc(S(=O)(=O)Nc2ccc(CC)cc2C(=O)O)cc1
inactive: [1] 105% | [2] 83% | [3] 98.2% | [4] 102% | [5] 109% | [6] 97.4% | [7] 81.2% | [8] 101% | [9] 91.1% | [10] 99.1%

CCCCCCCS(=O)(=O)N1CCCC(C(=O)Nc2nc3ccc(NC(=O)c4ccc(F)c(OC)c4F)cc3s2)C1 (stereo not given)
active: [5] -48.1%
inactive: [1] 63.5% | [2] 61.8% | [3] 35.4% | [4] 14.7% | [6] 63.1% | [7] 48.7% | [8] 25.8% | [9] 69% | [10] 72.5%

Cc1cc(C)cc(NC(=O)Cn2cc(COn3nnc4ccccc43)nn2)c1
inactive: [1] 111% | [2] 102% | [3] 108% | [4] 106% | [5] 122% | [6] 116% | [7] 110% | [8] 99.6% | [9] 101% | [10] 106%

O=C(NN1C(=O)/C(=C/C=C/c2ccc([N+](=O)[O-])o2)SC1=S)c1ccccc1O
active: [1] -100% | [2] 7.19% | [3] -95% | [4] -93.1% | [5] -94.5% | [6] -81.4% | [7] -48.2% | [8] -100% | [9] -85% | [10] -81.3%

CN(C)c1nc(NCCNS(=O)(=O)c2ccc(C3=Nc4c(N)nc(N)nc4NC(c4ccc(F)cc4)C3)cc2)nc(Nc2ccc(F)cc2)n1 (stereo not given)
inactive: [1] 54.2% | [3] 47.1% | [4] 20.8% | [5] 16.5% | [6] 31.9% | [7] 57.3% | [9] 59.3% | [10] 28%
active: [2] 3.61% | [8] -25.3%

C#CCOc1ccc(/C=N/Nc2nc(-c3cc4cc(Br)ccc4oc3=O)cs2)cc1OC
inactive: [1] 69.1% | [2] 58% | [3] 59.4% | [4] 36.3% | [5] 58.1% | [6] 59.6% | [7] 24.2% | [8] 25.1% | [9] 86.4% | [10] 79.4%

CC1(C)CC[C@]2(C(=O)O)CC[C@]3(C)C(=CCC4[C@@]5(C)C[C@@H](O)[C@@H]6OC(c7ccco7)OC[C@@]6(C)C5CC[C@]43C)C2C1 (stereo not given in full)
inactive: [1] 29.1% | [2] 21.2% | [4] 59.7% | [5] 32.4% | [6] 31.9% | [7] 24.5% | [8] 21.9% | [10] 23.3%
active: [3] 9.79% | [9] 1.3%

S=C(Nc1ccc(OCc2nc3ccccc3[nH]2)cc1)NC1CCCCC1
inactive: [1] 98.4% | [2] 108% | [3] 67.6% | [4] 100% | [5] 147% | [6] 106% | [7] 74.4% | [8] 79.5% | [9] 95.5% | [10] 105%

O=C(COc1ccc(NC(=O)Nc2ccc(Cl)c(Cl)c2)cc1)N=Nc1c(O)[nH]c2ccc(Cl)cc12
active: [1] -31.3% | [2] 4.71% | [3] -76.6% | [4] -66.5% | [5] -53% | [6] -12.3% | [7] -61% | [8] -90.2% | [9] -72.2% | [10] -71.2%

C#CCOc1cc(N(CC)CC)ccc1C(C(=O)NC(C)(C)C)N(C(=O)C1CCc2cc(F)ccc2O1)c1cc(C)cc(C)c1 (stereo not given)
inactive: [1] 58.1% | [2] 16.4% | [3] 59.4% | [4] 46.7% | [5] 42.9% | [6] 38.2% | [7] 33.5% | [8] 53.5% | [9] 42.5% | [10] 39.9%

CC(=O)Nc1ccc(-c2nc3cc(-c4ccc(O)cc4)ccc3n2C)cc1
inactive: [1] 54.9% | [2] 15.5% | [3] 68.4% | [4] 53.4% | [5] 66.7% | [6] 68.1% | [7] 47.1% | [8] 49.2% | [9] 80.8% | [10] 63.9%
